Calls of active or inactive are those of the source.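 Rule for the calls: active = primary screen hit whose fluorescence ratio, in both repeats, exceeds the weak agonist control mean by 3 SD; inactive = the rest.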

The assay concerns TRPC4 (transient receptor potential cation channel C4 beta), mouse. Description: potentiation of DAMGO EC20 TRPC4 response – cell-based, second round, Fluo-4, HEK293 TRPC4beta/mu-opioid, 1 µM, confirmation (AID 2554). Conditions: DAMGO EC20, Fluo-4 calcium flux, at 1 µM; hits give high values. On the technique in general: Calcium assays in cells follow changes in intracellular calcium, usually with a dye or a luminescent sensor.
On to `Cc1cc(-c2ccc(C)c(S(=O)(=O)NCCCN(Cc3ccccc3)C(C)C)c2)on1`, for which the outcome was inactive.
The same measure, in the same setting: the value for `CCc1nc(NCCc2ccccn2)c2nnn(Cc3ccccc3F)c2n1` was “inactive”; that for `Cc1sc2ncnc(NCC(C)(C)N3CCOCC3)c2c1C` was “inactive”.
Take `Cc1ccc(N2CCN(c3ccc(NCc4nc5ccccc5n4C)cc3)CC2)cc1`: the result was inactive.
Regarding `COc1ccc(C(CNC(=O)CN2C(=O)NC3(CCCC3)C2=O)N(C)C)cc1` (stereo not given), the result was inactive.
Still for that read-out and setting: the value for `Cc1cccc(NC(=S)NCC(c2cccnc2)N(C)C)c1C` (stereo not given) was “inactive”; that for `Cc1ccccc1OCC(=O)NNC(=S)NC(=O)c1ccco1` was “inactive”; that for `Cc1ccc(Sc2cc(C(=O)NCCN(C)C)c3ccccc3n2)cc1` was “inactive”.
For the compound `O=C(O)c1ccc(-c2ccc(/C=c3/sc4nc5ccccc5n4c3=O)o2)cc1Cl`, the outcome was inactive.
Same read-out and setting: the value for `Cc1ccccc1C(=O)NNC(=S)NC(=O)c1ccccc1` was “inactive”; that for `CN(C)C(CNC(=O)c1ccc2ccccc2n1)c1ccccc1` (stereo not given) was “inactive”; that for `Cc1cc(NC(=O)CN2CCc3ccccc3C2)nc2c1c(=O)oc1ccccc12` was “inactive”.
Same read-out and setting: the value for `Cn1c(CN2CCN(c3cccc(Cl)c3)CC2)nc2ccccc21` was “inactive”; that for `CN(C)C(CNC(=O)c1cnc(Cl)c(Cl)c1)c1ccccc1` (stereo not given) was “inactive”.
On the same count and under the same terms, the same measure for `Cc1ccc(Cl)cc1NC(=O)CNCC(c1ccccc1)N(C)C` (stereo not given): “inactive”; for `CN(C)CCCN(C(=O)c1ccc(S(=O)(=O)N2CCOCC2)cc1)c1nc2ccc(F)cc2s1`: “inactive”; for `CN(C)CCN(C(=O)c1cccc2ccccc12)c1nc2cc3c(cc2s1)OCO3`: “inactive”.
As for `Cc1ccc2c(C)c(C(=O)N(Cc3cccs3)C3CCS(=O)(=O)C3)oc2c1` (stereo not given), the outcome was inactive.
`CCN1CCN(c2c(Cl)cccc2NC(=O)c2ccc3nsnc3c2)CC1`: the potentiation was 22% (active).
With `O=C(C1CCCN(Cc2ccncc2)C1)N1CCc2ccccc2C1` (stereo not given), the result was inactive.
For `CCN(c1ccccc1)S(=O)(=O)c1ccc(C(=O)N(CCCN(C)C)c2nc3cc4c(cc3s2)OCO4)cc1`, the outcome was inactive.
Still for that read-out and setting: the value for `CC1CCCN(CCCNC(=O)c2ccc3c(c2)N(Cc2ccccc2F)C(=O)c2ccccc2S3(=O)=O)C1` (stereo not given) was “inactive”; that for `O=C(Nc1nnc(-c2ccccc2Cl)o1)c1nc2ccccc2s1` was “inactive”.
Still for that read-out and setting: the value for `COc1ccc(C(=O)NC(=S)NNC(=O)CCc2ccccc2)cc1` was “inactive”.
Consider `Cc1cc(-c2nn(-c3ccccc3F)cc2CNCCc2cnc[nH]2)c(C)s1`, for which the outcome was inactive.
Still for that read-out and setting: the same measure for `Cc1ccc(C(=O)NC(=S)NNC(=O)c2ccccc2)cc1`: “inactive”; for `Cc1csc2c(N3CCN(C(=O)NC(C)(C)C)CC3)ncnc12`: “inactive”; for `COC(=O)[C@@]1(Cc2ccc(F)cc2)[C@H]2c3cc(C(=O)N(C)C)n(CCc4ccccn4)c3C[C@H]2CN1C(=O)c1ccccc1`: “inactive”.
In the case of `CN(CCc1ccccn1)C(=O)CC1C(=O)NCCN1Cc1ccccc1C(F)(F)F` (stereo not given), the outcome was inactive.
The same measure, in the same setting: the value for `COc1cc(/C=C/C(=O)c2ccc3c(c2)OCO3)cc(Cl)c1O` was “inactive”; that for `CCn1c(N2CCN(C(=O)Nc3ccc(F)cc3)CC2)nc2ccccc21` was “inactive”.
Still for that read-out and setting: the value for `O=S(=O)(c1ccccc1)c1nnn2c1nc(NC1CCN(Cc3ccccc3)CC1)c1cc(Cl)ccc12` was “inactive”.
For `CCOC(=O)c1oc2ccc(OC)cc2c1NC(=O)CN1CCN(C)CC1`, the result was inactive.
As for `C=CCn1c(CCNC(=O)C(C)(C)C)nc2ccccc21`, the result was inactive.
In the case of `CCOC(=O)C1(CCOc2ccccc2)CCN(Cc2ccc3c(c2)OCCO3)CC1`, the result was inactive.
Turning to `Cc1cc(C)n(-c2nc(SCCN(C)C)c3c4c(sc3n2)CCCC4)n1`, the outcome was inactive.
Turning to `COc1cc(OC)cc(C(=O)NC2CCCN(Cc3ccc(Cl)cc3)C2)c1` (stereo not given), the outcome was inactive.
Same read-out and setting: the same measure for `CN(C)C(CNC(=O)CCc1c[nH]c2ccccc12)c1ccccc1` (stereo not given): “inactive”.
For the compound `CCCCN(CC)CCCNC(=O)Cn1nc(Cc2ccncc2)c2ccccc2c1=O`, the result was inactive.
Same read-out and setting: the same measure for `COC(=O)C1=C(C)N(Cc2ccccc2)C(=NCCc2ccccn2)N[C@H]1c1cccc(F)c1`: “inactive”.

For the origin of these results see PubChem BioAssay.
